# Laboratory results published in article PMC8384837, “Expanding the binding specificity for RNA recognition by a PUF domain”.
# Substitutions are numbered along the chain they refer to.
# Experiments:
# Assay in all cases: yeast three-hybrid, YBZ-1, SC-Leu-His + 0.5 mM 3-AT, 4 days
# Settings in all cases: tags: N-Gal4 AD-HA kept; label: inside an RPR1-promoter hybrid RNA with tandem MS2 sites; ssRNA
# PUM1 PUF domain R5-KWG = PUM1 PUF domain R5-KWG (Homo sapiens, UniProt Q14671 828-1176, C1007K;R1008W;Q1011G)
# Method in brief: (§1)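 The interaction score is the logarithmic change in variant frequency from input to selection. It uses log2, with a pseudocount of 1 for absent variants, and frequencies came from PCR-amplified, Illumina-sequenced repeat regions. The libraries were Pumilio-1 PUF domains randomized at the three base-contacting residues per repeat, co-expressed with matching RNA elements in strain YBZ-1 (LexA–MS2 coat fusion, HIS3 reporter). Plating lasted four days on SC-Leu (input) or SC-Leu-His + 0.5 mM 3-AT (selection).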
# PUM1 PUF domain R5-RGD = PUM1 PUF domain R5-RGD (Homo sapiens, UniProt Q14671 828-1176, C1007R;R1008G;Q1011D)
# Method in brief: as §1
# PUM1 PUF domain R5-DFW = PUM1 PUF domain R5-DFW (Homo sapiens, UniProt Q14671 828-1176, C1007D;R1008F;Q1011W)
# Method in brief: as §1
# PUM1 PUF domain R3-DRL = PUM1 PUF domain R3-DRL (Homo sapiens, UniProt Q14671 828-1176, C935D;Q939L)
# Method in brief: as §1
# PUM1 PUF domain R4-DFA = PUM1 PUF domain R4-DFA (Homo sapiens, UniProt Q14671 828-1176, N971D;H972F;Q975A)
# Method in brief: as §1
# PUM1 PUF domain R6-SFR = molecular target: T1, PUM1 PUF domain R6-SFR (Homo sapiens, UniProt Q14671 828-1176, N1043S;Y1044F;Q1047R)
# T1 sequence: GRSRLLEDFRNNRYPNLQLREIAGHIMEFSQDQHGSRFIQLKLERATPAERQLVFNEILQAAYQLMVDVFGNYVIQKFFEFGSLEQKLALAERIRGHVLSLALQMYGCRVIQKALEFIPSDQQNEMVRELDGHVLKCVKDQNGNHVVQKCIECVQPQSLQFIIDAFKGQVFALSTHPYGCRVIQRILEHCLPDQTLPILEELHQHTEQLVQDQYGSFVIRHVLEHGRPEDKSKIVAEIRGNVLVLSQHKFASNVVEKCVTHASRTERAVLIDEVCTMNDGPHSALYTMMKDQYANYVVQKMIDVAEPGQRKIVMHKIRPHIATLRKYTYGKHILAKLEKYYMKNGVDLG
# Method in brief: as §1
# PUM1 PUF domain R8-KFP = PUM1 PUF domain R8-KFP (Homo sapiens, UniProt Q14671 828-1176, N1122K;Y1123F;Q1126P)
# Method in brief: as §1
# PUM1 PUF domain R8-NWH = PUM1 PUF domain R8-NWH (Homo sapiens, UniProt Q14671 828-1176, Y1123W;Q1126H)
# Method in brief: as §1
# PUM1 PUF domain R4-TAQ = PUM1 PUF domain R4-TAQ (Homo sapiens, UniProt Q14671 828-1176, N971T;H972A)
# Method in brief: as §1
# PUM1 PUF domain R8-RCR = PUM1 PUF domain R8-RCR (Homo sapiens, UniProt Q14671 828-1176, N1122R;Y1123C;Q1126R)
# Method in brief: as §1
# PUM1 PUF domain R3-GPV = PUM1 PUF domain R3-GPV (Homo sapiens, UniProt Q14671 828-1176, C935G;R936P;Q939V)
# Method in brief: as §1
# PUM1 PUF domain R8-RYR = PUM1 PUF domain R8-RYR (Homo sapiens, UniProt Q14671 828-1176, N1122R;Q1126R)
# Method in brief: as §1
# PUM1 PUF domain R7-GVK = PUM1 PUF domain R7-GVK (Homo sapiens, UniProt Q14671 828-1176, S1079G;N1080V;E1083K)
# Method in brief: as §1
# PUM1 PUF domain R7-GTR = PUM1 PUF domain R7-GTR (Homo sapiens, UniProt Q14671 828-1176, S1079G;N1080T;E1083R)
# Method in brief: as §1
# PUM1 PUF domain R7-KHQ = PUM1 PUF domain R7-KHQ (Homo sapiens, UniProt Q14671 828-1176, S1079K;N1080H;E1083Q)
# Method in brief: as §1
# PUM1 PUF domain R3-SLE = PUM1 PUF domain R3-SLE (Homo sapiens, UniProt Q14671 828-1176, C935S;R936L;Q939E)
# Method in brief: as §1
# PUM1 PUF domain R6-FWS = molecular target: T2, PUM1 PUF domain R6-FWS (Homo sapiens, UniProt Q14671 828-1176, N1043F;Y1044W;Q1047S)
# T2 sequence: T1 sequence with S216F, F217W, R220S
# Method in brief: as §1
# PUM1 PUF domain R3-WYA = PUM1 PUF domain R3-WYA (Homo sapiens, UniProt Q14671 828-1176, C935W;R936Y;Q939A)
# Method in brief: as §1
# PUM1 PUF domain R1-RMS = PUM1 PUF domain R1-RMS (Homo sapiens, UniProt Q14671 828-1176, S863R;R864M;Q867S)
# Method in brief: as §1
# PUM1 PUF domain R1-LKR = PUM1 PUF domain R1-LKR (Homo sapiens, UniProt Q14671 828-1176, S863L;R864K;Q867R)
# Method in brief: as §1
sequence,measurement,setting,value
GGCUAGAACUAGUGGAUCCCCCGGCGCCCGGCGGCUCGAGCCCGGGUAAGUGUCAAUAGUCUGCAUGCCGCCGGGCGCCAUGCCUGCAGGUCGACUCUAGAAAACAUG,binding signal,PUM1 PUF domain R5-KWG,4.46 log2 enrichment (interaction score)
same,binding signal,PUM1 PUF domain R5-RGD,3.87 log2 enrichment (interaction score)
same,binding signal,PUM1 PUF domain R5-DFW,2.86 log2 enrichment (interaction score)
GGCUAGAACUAGUGGAUCCCCCGGCGCCCGGCGGCUCGAGCCCGGGUAAGUGUAAAUAGUCUGCAUGCCGCCGGGCGCCAUGCCUGCAGGUCGACUCUAGAAAACAUG,binding signal,PUM1 PUF domain R3-DRL,3.71 log2 enrichment (interaction score)
same,binding signal,PUM1 PUF domain R4-DFA,2.78 log2 enrichment (interaction score)
same,binding signal,PUM1 PUF domain R6-SFR,6.56 log2 enrichment (interaction score)
same,binding signal,PUM1 PUF domain R8-KFP,4.88 log2 enrichment (interaction score)
same,binding signal,PUM1 PUF domain R8-NWH,2.75 log2 enrichment (interaction score)
same,binding signal,PUM1 PUF domain R4-TAQ,0.74 log2 enrichment (interaction score)
same,binding signal,PUM1 PUF domain R8-RCR,1.34 log2 enrichment (interaction score)
same,binding signal,PUM1 PUF domain R3-GPV,2.08 log2 enrichment (interaction score)
same,binding signal,PUM1 PUF domain R8-RYR,6.26 log2 enrichment (interaction score)
GGCUAGAACUAGUGGAUCCCCCGGCGCCCGGCGGCUCGAGCCCGGGUAAGUUUAAAUAGUCUGCAUGCCGCCGGGCGCCAUGCCUGCAGGUCGACUCUAGAAAACAUG,binding signal,PUM1 PUF domain R7-GVK,4.74 log2 enrichment (interaction score)
same,binding signal,PUM1 PUF domain R7-GTR,4.38 log2 enrichment (interaction score)
same,binding signal,PUM1 PUF domain R7-KHQ,2.38 log2 enrichment (interaction score)
GGCUAGAACUAGUGGAUCCCCCGGCGCCCGGCGGCUCGAGCCCGGGUAAGUGUAAGUAGUCUGCAUGCCGCCGGGCGCCAUGCCUGCAGGUCGACUCUAGAAAACAUG,binding signal,PUM1 PUF domain R3-SLE,3.8 log2 enrichment (interaction score)
GGCUAGAACUAGUGGAUCCCCCGGCGCCCGGCGGCUCGAGCCCGGGUAAGUGUACAUAGUCUGCAUGCCGCCGGGCGCCAUGCCUGCAGGUCGACUCUAGAAAACAUG,binding signal,PUM1 PUF domain R4-DFA,6.02 log2 enrichment (interaction score)
GGCUAGAACUAGUGGAUCCCCCGGCGCCCGGCGGCUCGAGCCCGGGUAAGUGCAAAUAGUCUGCAUGCCGCCGGGCGCCAUGCCUGCAGGUCGACUCUAGAAAACAUG,binding signal,PUM1 PUF domain R6-SFR,7.11 log2 enrichment (interaction score)
GGCUAGAACUAGUGGAUCCCCCGGCGCCCGGCGGCUCGAGCCCGGGUAAGCGUAAAUAGUCUGCAUGCCGCCGGGCGCCAUGCCUGCAGGUCGACUCUAGAAAACAUG,binding signal,PUM1 PUF domain R8-KFP,3.9 log2 enrichment (interaction score)
same,binding signal,PUM1 PUF domain R8-RCR,3.19 log2 enrichment (interaction score)
same,binding signal,PUM1 PUF domain R8-RYR,7.21 log2 enrichment (interaction score)
GGCUAGAACUAGUGGAUCCCCCGGCGCCCGGCGGCUCGAGCCCGGGUAAGUGAAAAUAGUCUGCAUGCCGCCGGGCGCCAUGCCUGCAGGUCGACUCUAGAAAACAUG,binding signal,PUM1 PUF domain R6-FWS,4.06 log2 enrichment (interaction score)
GGCUAGAACUAGUGGAUCCCCCGGCGCCCGGCGGCUCGAGCCCGGGUAAGUGUAAUUAGUCUGCAUGCCGCCGGGCGCCAUGCCUGCAGGUCGACUCUAGAAAACAUG,binding signal,PUM1 PUF domain R3-WYA,3.22 log2 enrichment (interaction score)
same,binding signal,PUM1 PUF domain R3-GPV,2.28 log2 enrichment (interaction score)
GGCUAGAACUAGUGGAUCCCCCGGCGCCCGGCGGCUCGAGCCCGGGUAAGUGUAAAUCGUCUGCAUGCCGCCGGGCGCCAUGCCUGCAGGUCGACUCUAGAAAACAUG,binding signal,PUM1 PUF domain R1-RMS,3.18 log2 enrichment (interaction score)
same,binding signal,PUM1 PUF domain R1-LKR,3.44 log2 enrichment (interaction score)
GGCUAGAACUAGUGGAUCCCCCGGCGCCCGGCGGCUCGAGCCCGGGUAAGUGUAAAUUGUCUGCAUGCCGCCGGGCGCCAUGCCUGCAGGUCGACUCUAGAAAACAUG,binding signal,PUM1 PUF domain R1-RMS,2.07 log2 enrichment (interaction score)
same,binding signal,PUM1 PUF domain R1-LKR,2.22 log2 enrichment (interaction score)
GGCUAGAACUAGUGGAUCCCCCGGCGCCCGGCGGCUCGAGCCCGGGUAAGUCUAAAUAGUCUGCAUGCCGCCGGGCGCCAUGCCUGCAGGUCGACUCUAGAAAACAUG,binding signal,PUM1 PUF domain R7-KHQ,4.15 log2 enrichment (interaction score)
GGCUAGAACUAGUGGAUCCCCCGGCGCCCGGCGGCUCGAGCCCGGGUAAGUGUAUAUAGUCUGCAUGCCGCCGGGCGCCAUGCCUGCAGGUCGACUCUAGAAAACAUG,binding signal,PUM1 PUF domain R4-TAQ,3.78 log2 enrichment (interaction score)
